Experimental data published in the supplement of paper PMC11732987, “Enantioselective OTUD7B fragment discovery through chemoproteomics screening and high-throughput optimisation” (Communications Chemistry, 2025).

How the values were obtained:
Assay in all cases: log2 ratio of Biotin-Ahx-Ub-VS probe labelling (fragment/DMSO); higher = less target engagement (more negative = stronger competition), active = hit call of the paper (q ≤ 0.05, log2 ratio ≤ -1)
Conditions in all cases: compound concentration: 200 uM; treatment time: 3 h
USP42 = molecular target: T1, USP42 (UniProt Q9H9J4)
T1 sequence (whole entry): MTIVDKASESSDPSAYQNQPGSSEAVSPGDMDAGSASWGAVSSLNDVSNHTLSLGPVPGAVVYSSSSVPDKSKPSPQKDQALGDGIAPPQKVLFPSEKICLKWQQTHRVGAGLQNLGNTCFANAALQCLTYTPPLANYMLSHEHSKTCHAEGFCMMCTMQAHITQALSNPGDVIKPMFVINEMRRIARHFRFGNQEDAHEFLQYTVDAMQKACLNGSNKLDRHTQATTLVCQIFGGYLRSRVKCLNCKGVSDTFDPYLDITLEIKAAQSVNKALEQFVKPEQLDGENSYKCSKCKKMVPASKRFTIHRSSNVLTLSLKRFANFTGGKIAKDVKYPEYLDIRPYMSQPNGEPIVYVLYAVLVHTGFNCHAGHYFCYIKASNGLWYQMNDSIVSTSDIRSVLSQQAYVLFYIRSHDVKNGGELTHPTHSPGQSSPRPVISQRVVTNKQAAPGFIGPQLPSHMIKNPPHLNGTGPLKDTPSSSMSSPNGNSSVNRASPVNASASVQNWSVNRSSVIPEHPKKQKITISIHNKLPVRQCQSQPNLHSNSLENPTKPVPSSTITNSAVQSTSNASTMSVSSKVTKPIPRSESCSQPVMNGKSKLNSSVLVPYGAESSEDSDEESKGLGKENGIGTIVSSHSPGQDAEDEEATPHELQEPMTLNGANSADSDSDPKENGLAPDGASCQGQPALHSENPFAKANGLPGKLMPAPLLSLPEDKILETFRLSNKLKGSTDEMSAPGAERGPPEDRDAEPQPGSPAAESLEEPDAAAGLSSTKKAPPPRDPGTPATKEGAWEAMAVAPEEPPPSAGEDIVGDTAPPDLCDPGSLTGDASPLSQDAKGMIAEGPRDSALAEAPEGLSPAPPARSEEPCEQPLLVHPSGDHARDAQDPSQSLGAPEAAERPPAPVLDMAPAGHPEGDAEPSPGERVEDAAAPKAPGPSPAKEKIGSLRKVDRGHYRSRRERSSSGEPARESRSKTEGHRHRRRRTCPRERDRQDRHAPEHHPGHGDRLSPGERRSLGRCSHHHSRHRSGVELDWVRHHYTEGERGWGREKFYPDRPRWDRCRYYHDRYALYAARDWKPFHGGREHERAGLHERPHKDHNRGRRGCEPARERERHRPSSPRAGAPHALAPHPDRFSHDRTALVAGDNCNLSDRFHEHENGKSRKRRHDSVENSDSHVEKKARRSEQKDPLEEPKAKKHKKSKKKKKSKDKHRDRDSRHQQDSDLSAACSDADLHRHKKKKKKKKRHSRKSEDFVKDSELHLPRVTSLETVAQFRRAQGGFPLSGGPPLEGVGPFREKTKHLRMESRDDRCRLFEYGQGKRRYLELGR
Summary of the method: (§1)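 HEK293T lysate (495 µg per sample, in Tris/CHAPS/IGEPAL buffer with protease inhibitors) was exposed in triplicate for 3 h to fragment at 200 µM or to vehicle, then to Biotin-Ahx-Ub-VS at 0.5 µM final for 1 h. Labelled DUBs were enriched on NeutrAvidin, digested with LysC and trypsin, and analysed by diaPASEF LC-MS/MS. Spectronaut label-free quantities were normalised to the global median, and values are average log2 ratios of fragment over vehicle from an unpaired t-test. Only proteins with ≥2 unique peptides were used.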

USP46 = USP46 (UniProt P62068)
USP46, sequence (P62068 whole entry): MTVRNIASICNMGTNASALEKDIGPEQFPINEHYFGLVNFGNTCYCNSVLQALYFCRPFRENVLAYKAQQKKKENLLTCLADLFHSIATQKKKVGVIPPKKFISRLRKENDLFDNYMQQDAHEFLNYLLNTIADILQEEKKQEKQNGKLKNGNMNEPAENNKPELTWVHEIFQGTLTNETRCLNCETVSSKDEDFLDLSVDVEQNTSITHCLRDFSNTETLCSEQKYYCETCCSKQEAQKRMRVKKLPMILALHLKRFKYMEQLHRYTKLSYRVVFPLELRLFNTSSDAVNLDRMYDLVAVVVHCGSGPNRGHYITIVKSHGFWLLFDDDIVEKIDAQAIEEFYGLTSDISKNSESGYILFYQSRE
Summary of the method: as §1

USP47 = molecular target: T2, USP47 (UniProt Q96K76)
T2 sequence (whole entry): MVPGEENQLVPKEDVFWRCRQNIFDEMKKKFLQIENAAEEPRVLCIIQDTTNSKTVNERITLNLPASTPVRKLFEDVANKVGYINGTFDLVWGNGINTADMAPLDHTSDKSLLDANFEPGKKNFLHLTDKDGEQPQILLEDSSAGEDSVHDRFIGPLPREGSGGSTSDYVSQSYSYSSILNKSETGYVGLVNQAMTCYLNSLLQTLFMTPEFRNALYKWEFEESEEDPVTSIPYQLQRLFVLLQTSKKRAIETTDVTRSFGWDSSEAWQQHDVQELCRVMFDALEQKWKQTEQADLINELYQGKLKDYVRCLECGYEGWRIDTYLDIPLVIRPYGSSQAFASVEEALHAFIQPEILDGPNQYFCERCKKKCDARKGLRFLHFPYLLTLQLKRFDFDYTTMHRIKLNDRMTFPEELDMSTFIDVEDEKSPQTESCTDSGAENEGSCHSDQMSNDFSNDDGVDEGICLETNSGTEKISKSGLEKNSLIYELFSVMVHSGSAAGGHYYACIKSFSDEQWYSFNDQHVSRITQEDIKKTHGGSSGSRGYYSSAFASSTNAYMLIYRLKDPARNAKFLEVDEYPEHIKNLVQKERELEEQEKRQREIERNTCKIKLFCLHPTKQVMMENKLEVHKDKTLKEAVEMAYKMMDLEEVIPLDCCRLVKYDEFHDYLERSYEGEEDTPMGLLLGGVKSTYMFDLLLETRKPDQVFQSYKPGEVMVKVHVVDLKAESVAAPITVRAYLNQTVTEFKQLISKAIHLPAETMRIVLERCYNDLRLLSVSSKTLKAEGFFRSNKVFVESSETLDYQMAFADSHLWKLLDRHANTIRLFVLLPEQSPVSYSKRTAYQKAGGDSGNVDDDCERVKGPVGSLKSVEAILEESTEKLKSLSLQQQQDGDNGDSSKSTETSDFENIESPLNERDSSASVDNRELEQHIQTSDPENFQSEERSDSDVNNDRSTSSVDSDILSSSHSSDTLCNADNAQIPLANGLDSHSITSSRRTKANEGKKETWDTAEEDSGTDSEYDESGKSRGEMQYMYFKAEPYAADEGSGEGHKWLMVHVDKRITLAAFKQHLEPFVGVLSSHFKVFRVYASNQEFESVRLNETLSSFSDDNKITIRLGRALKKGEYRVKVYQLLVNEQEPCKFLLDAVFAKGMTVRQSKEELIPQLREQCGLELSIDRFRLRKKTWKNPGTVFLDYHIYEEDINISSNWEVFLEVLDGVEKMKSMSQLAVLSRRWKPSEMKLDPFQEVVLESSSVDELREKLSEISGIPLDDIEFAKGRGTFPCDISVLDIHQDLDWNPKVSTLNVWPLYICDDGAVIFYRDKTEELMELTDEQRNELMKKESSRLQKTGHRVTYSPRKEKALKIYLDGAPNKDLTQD
Summary of the method: as §1

USP48 = molecular target: T3, USP48 (UniProt Q86UV5)
T3 sequence (whole entry): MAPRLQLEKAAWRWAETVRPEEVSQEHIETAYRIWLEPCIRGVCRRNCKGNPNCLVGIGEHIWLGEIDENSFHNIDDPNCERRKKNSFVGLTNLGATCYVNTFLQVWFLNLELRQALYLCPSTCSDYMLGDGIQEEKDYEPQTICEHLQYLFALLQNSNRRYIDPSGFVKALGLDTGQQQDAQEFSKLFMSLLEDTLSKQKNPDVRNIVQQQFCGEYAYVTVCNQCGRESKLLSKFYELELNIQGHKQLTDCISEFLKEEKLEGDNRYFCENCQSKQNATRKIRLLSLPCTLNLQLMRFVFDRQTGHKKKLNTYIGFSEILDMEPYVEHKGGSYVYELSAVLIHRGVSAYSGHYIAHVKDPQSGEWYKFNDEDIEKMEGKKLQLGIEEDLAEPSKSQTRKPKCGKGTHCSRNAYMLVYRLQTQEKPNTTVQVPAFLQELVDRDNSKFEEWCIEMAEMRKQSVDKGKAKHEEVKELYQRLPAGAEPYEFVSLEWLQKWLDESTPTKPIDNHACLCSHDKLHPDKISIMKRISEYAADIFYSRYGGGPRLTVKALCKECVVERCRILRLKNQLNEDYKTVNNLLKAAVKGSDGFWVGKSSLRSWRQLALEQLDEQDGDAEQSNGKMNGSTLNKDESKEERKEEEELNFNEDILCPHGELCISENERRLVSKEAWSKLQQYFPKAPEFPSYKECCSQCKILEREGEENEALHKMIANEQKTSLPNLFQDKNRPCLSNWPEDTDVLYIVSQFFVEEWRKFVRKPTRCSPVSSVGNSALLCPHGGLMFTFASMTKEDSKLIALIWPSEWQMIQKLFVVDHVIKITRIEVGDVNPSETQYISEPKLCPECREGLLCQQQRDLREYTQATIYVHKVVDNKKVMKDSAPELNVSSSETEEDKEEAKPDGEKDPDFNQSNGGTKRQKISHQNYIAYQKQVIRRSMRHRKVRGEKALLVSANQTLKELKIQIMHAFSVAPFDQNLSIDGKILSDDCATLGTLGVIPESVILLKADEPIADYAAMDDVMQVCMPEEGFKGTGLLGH
Summary of the method: as §1

USP5 = molecular target: T4, USP5 (UniProt P45974)
T4 sequence (whole entry): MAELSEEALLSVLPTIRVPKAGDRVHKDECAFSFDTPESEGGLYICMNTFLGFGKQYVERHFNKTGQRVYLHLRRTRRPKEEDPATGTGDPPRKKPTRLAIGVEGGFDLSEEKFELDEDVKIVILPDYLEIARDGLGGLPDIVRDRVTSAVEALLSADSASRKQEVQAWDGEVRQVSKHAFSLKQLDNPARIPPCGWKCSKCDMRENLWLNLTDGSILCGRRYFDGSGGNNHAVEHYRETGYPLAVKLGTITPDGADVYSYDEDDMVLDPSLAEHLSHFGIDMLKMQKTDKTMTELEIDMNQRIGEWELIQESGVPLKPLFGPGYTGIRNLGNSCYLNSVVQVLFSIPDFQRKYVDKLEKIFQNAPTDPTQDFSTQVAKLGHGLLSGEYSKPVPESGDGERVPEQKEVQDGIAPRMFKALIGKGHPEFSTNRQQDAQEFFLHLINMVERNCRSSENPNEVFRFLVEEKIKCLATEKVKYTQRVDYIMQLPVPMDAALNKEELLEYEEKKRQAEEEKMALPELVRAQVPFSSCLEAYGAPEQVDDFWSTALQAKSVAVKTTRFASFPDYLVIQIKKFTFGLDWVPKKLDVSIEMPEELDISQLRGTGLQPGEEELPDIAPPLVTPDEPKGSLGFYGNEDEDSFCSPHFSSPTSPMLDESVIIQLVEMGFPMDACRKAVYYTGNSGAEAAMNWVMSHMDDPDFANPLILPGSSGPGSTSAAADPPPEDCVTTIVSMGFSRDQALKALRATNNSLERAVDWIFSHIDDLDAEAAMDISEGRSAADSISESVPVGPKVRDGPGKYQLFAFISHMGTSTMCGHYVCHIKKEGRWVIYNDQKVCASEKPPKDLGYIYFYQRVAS
Summary of the method: as §1

USP54 = USP54 (UniProt Q70EL1)
Summary of the method: as §1

USP7 = USP7 (UniProt Q93009)
USP7, sequence (Q93009 whole entry, looked up): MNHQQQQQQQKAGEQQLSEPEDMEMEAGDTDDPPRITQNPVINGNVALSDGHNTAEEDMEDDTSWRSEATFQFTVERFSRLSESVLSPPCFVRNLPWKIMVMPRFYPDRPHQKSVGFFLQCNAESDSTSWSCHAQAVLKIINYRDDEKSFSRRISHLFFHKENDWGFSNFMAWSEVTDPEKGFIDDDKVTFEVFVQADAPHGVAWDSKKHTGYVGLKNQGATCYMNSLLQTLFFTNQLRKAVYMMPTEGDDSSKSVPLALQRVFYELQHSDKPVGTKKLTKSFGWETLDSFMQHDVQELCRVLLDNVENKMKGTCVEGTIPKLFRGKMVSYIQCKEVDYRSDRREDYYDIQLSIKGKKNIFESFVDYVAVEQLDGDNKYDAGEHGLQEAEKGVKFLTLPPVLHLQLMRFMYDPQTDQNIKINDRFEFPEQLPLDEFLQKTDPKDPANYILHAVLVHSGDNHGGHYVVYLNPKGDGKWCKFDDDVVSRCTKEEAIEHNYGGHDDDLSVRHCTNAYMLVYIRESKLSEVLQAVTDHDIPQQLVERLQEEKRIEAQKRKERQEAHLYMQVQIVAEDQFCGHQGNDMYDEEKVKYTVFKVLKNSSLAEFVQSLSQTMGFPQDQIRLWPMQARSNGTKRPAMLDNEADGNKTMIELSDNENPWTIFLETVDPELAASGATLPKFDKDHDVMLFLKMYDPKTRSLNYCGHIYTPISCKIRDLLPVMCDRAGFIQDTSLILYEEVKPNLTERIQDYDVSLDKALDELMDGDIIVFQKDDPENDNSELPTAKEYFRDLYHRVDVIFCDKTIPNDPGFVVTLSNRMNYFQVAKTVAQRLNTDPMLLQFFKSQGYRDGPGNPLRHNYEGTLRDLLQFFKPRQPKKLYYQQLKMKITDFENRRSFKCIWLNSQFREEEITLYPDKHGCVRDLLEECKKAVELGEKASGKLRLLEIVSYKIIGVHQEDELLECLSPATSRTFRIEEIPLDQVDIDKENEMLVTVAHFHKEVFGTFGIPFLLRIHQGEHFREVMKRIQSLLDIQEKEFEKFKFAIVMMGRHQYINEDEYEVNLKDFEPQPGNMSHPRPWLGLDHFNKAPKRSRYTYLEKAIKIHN
Summary of the method: as §1

USP8 = molecular target: T5, USP8 (UniProt P40818)
T5 sequence (whole entry): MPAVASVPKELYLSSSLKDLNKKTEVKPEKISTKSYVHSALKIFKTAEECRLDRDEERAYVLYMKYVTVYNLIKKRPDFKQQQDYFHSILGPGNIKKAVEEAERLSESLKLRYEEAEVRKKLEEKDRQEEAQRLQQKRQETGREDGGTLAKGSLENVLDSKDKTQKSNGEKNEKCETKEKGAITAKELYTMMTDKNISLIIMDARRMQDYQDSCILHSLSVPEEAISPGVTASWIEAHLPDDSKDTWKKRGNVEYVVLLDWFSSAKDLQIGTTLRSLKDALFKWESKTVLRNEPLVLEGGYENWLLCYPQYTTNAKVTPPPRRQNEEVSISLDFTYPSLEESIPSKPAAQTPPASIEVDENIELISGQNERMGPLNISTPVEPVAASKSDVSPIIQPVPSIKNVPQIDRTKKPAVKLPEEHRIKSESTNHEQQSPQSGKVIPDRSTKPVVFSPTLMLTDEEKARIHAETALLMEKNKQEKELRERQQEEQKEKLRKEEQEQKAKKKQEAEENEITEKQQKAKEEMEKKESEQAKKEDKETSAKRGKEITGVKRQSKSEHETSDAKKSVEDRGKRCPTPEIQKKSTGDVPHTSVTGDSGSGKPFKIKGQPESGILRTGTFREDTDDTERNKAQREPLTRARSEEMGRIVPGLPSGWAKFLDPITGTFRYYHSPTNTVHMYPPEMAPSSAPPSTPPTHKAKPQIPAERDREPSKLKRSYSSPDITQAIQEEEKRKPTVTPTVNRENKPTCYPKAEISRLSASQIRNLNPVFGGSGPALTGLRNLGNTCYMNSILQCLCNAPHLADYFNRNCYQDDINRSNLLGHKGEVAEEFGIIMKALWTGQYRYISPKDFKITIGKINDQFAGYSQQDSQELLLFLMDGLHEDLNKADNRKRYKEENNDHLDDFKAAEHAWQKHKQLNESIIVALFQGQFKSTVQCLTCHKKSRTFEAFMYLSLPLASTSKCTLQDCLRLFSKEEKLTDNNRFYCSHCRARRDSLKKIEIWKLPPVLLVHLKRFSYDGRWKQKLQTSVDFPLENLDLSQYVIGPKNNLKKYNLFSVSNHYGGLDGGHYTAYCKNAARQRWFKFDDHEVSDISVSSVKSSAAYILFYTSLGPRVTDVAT
Summary of the method: as §1

USP9X = USP9X (UniProt Q93008)
USP9X, sequence (Q93008 whole entry): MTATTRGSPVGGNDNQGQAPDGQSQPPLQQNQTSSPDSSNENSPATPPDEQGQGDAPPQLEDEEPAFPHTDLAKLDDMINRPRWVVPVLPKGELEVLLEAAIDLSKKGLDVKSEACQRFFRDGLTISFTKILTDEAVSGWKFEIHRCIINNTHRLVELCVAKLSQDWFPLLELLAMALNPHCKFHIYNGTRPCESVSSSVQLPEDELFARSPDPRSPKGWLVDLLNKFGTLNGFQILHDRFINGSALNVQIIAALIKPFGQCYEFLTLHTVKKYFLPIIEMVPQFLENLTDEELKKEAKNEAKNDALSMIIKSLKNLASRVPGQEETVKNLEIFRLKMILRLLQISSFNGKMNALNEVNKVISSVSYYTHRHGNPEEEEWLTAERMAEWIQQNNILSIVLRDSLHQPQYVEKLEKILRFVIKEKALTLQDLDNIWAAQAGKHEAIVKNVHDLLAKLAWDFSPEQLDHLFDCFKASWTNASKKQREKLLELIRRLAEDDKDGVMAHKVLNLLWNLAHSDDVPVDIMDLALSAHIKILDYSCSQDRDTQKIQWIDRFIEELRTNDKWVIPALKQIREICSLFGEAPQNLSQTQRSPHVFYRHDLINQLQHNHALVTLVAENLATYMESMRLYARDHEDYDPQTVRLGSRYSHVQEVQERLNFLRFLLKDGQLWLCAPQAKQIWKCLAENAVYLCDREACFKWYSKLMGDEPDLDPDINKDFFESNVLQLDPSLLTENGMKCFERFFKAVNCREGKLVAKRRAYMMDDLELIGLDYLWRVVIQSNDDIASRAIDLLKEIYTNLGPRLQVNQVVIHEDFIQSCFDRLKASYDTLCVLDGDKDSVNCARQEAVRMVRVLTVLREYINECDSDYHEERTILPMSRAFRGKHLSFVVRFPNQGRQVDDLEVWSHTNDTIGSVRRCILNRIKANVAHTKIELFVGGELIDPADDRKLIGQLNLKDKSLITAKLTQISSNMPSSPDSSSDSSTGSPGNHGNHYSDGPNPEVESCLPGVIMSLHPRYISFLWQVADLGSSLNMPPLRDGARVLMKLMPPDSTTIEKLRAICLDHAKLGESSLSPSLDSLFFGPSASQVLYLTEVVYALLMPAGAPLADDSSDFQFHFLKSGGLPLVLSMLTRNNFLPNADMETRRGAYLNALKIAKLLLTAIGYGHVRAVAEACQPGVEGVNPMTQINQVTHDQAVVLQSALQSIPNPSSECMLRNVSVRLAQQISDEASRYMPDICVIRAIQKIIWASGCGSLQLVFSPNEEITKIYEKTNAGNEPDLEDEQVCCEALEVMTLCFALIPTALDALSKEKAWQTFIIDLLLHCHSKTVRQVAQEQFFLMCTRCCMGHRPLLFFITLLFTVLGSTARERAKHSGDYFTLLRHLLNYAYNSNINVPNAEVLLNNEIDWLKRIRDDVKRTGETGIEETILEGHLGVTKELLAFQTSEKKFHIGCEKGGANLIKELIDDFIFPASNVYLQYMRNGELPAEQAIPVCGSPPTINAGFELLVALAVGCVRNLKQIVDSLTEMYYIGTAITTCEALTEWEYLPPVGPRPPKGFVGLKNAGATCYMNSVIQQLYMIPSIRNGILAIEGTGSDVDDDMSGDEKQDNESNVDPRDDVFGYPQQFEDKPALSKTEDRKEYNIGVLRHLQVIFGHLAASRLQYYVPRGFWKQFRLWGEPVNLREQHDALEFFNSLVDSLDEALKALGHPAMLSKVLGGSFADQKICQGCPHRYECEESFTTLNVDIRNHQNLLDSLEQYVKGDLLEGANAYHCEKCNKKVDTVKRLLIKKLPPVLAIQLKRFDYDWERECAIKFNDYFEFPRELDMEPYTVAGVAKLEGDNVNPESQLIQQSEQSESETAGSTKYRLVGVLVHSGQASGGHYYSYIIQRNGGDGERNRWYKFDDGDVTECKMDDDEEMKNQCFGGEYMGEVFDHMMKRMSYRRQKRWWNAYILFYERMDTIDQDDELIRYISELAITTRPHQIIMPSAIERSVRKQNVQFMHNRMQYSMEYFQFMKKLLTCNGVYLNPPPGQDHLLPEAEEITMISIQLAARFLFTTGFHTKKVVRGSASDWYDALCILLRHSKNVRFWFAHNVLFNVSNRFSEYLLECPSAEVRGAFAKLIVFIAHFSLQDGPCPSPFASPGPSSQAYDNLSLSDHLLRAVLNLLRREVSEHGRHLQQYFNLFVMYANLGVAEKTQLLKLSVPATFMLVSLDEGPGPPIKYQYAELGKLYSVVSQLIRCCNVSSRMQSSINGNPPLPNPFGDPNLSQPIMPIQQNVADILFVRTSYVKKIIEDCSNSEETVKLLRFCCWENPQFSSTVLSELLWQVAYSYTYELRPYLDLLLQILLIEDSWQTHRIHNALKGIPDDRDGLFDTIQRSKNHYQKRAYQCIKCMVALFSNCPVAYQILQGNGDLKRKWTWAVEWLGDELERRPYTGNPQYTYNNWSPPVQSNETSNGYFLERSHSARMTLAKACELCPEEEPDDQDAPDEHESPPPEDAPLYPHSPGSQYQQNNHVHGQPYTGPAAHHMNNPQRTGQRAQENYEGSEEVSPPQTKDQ
Summary of the method: as §1

UniProt O00487 = molecular target: UniProt O00487
UniProt O00487, sequence (O00487 whole entry): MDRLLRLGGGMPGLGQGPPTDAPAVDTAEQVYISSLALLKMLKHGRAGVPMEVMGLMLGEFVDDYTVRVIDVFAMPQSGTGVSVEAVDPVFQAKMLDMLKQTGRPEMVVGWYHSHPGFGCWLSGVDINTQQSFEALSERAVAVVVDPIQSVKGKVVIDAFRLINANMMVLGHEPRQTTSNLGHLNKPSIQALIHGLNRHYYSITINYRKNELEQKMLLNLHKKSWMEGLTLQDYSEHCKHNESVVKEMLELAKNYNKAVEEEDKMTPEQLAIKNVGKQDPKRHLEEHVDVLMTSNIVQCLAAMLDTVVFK
Summary of the method: as §1

Measured: log2 ratio of Biotin-Ahx-Ub-VS probe labelling

Cc1nc(CN2CCN(C(=O)CCl)CC2)cs1
inactive: USP42 0.251 | USP46 -0.246 | USP47 -0.236 | USP48 -0.0313 | USP5 -0.643 | USP54 -0.00411 | USP7 -0.473 | USP8 -0.444 | USP9X -0.168 | UniProt O00487 -0.171

Cc1c(C#N)c(NC(=O)CCl)n(Cc2ccco2)c1C
inactive: USP42 0.0887 | USP46 -0.16 | USP47 -0.217 | USP48 -0.398 | USP5 -0.329 | USP54 -0.38 | USP7 -0.563 | USP8 -0.000142 | USP9X -0.241 | UniProt O00487 -0.177

Cl.Cn1c(CNC(=O)CCl)nc2cccnc21
inactive: USP42 -0.141 | USP46 -0.0593 | USP47 -0.0713 | USP48 -0.0748 | USP5 -0.0112 | USP54 0.0986 | USP7 -0.133 | USP8 -0.0336 | USP9X -0.29 | UniProt O00487 -0.167
